PubChem BioAssay (NCATS)
Several values for one entry are separate records, joined by “and”; a condition that tells them apart may be missing. Equal entries are not always repeated. Records with an inconclusive call do not appear. Entries that show only a call come without a potency. Activity calls are given as the source filed them. Unless noted, the call rests on the fitted dose curve; in most records, active means well fitted curve in the direction sought with a large enough effect; inconclusive means small, poorly fitted or top-dose-only effect, or another doubt; inactive means no such curve, though single readings can be large; an effect the other way counts as inactive or inconclusive.

Key:
[1] = biological target: Galactokinase (Homo sapiens) (UniProt P51570); experiment: qHTS Validation Assay for Inhibitors of Human Galactokinase (GALK) (AID 493189)
How it was run: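 Luminescence from leftover ATP (Kinase-Glo Plus, 10 min) served as read-out after a 1 h room-temperature reaction of 5 nM GALK, 100 uM galactose and 35 uM ATP at pH8.0.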

[2] = Validation screen for small molecules that induce DNA re-replication in SW480 colon adenocarcinoma cells (AID 504364)
How it was run: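 Cells are treated 48 hr with test compound, stained 40 min with Hoechst at 37 C, and scanned for nuclear fluorescence; compounds inducing re-replication increase nuclei with elevated intensity.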

[3] = biological target: Peptidyl-prolyl cis-trans isomerase NIMA-interacting 1 (Homo sapiens) (UniProt Q13526); experiment: qHTS Validation Assay to Find Inhibitors of Pin1 (AID 504536; active means well fitted inhibition curve with a large enough effect in the polarisation, with a control signal flat, not every such curve was filed as active; the % refers to the polarisation)
How it was run: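 Fluorescence polarization competition: compounds (titration) displace HiFluor-488-labeled Pin1-1b peptide from Pin1 (0.3 uM final) in pH 7.5 HEPES buffer with DTT, 10 min at room temperature; %Activity normalized to no-enzyme wells, curves fitted.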

[4] = biological target: Phosphoglycerate kinase, glycosomal (Trypanosoma brucei brucei) (UniProt P07378); experiment: qHTS Validation Assay to Find Inhibitors of Phosphoglycerate Kinase (AID 504547)
How it was run: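 Substrate/PGK mix plus compound; reaction started with GAPDH (100nM final) to form 1,3-BPG; 60 min RT; Kinase-Glo Plus 10 min; luminescence. TEA 100mM pH 7.6, MgCl2 5mM, Tween-20 0.01%.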

[5] = biological target: phosphoglycerate mutase (Leishmania major) (UniProt Q4Q090); experiment: qHTS Validation Assay to Find Inhibitors of Phosphoglycerate Mutase (AID 504548); further: series mostly up to about 58 µM
How it was run: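 Luminescent end-point read-out via Kinase-GloPlus after a 10-minute development. Reaction: 1.25nM Leishmania major PGAM with substrate and compound, 45 minutes at room temperature in TEA buffer (pH 7.6) with MgCl2 and Tween-20.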

[6] = biological target: Ubiquitin carboxyl-terminal hydrolase 1 (Homo sapiens) (UniProt O94782); experiment: Inhibitors of USP1/UAF1: Pilot qHTS (AID 504865);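 further: rhodamine fluorescence freed from ubiquitin-rhodamine substrate followed over time; top concentration of the series differs between compounds; nearly all actives have a fitted effect of over 35% in size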
How it was run: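 1nM USP1/UAF1 + cpd, 15 min RT; start w/ Ub-Rho 150nM final; kinetic FL 480/540 nm, 6 reads q60 s. Buffer 50mM HEPES pH 7.8, 0.5mM EDTA, 1mM TCEP, 0.01% Tween-20, 0.1 mg/ml BSA.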

[7] = qHTS for Inhibitors of ATXN expression: Validation of Cytotoxic Assay (AID 588349);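 further: cells exposed to compound for 72 hr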
How it was run: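 HEK293, compound dose series, 72 hr / 37 degrees C; viability via CellTiter Glo (intracellular ATP).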

[8] = qHTS for Inhibitors of ATXN expression: Validation (AID 588378); further: series mostly up to about 57 µM; nearly all actives have a fitted effect of over 75% in size
How it was run: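 Cells: HEK293-ATXN2-FFLuc, phenol-red free DMEM, 2 h attachment. Compound pin-transfer, 24 h, 37 degrees C, 5% CO2. CellTiter-Fluor 30 min, Ex405/Em525; Bright-Glo 5 min, luminescence 2 s exposure.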

[9] = biological target: DNA dC->dU-editing enzyme APOBEC-3G (Homo sapiens) (UniProt Q9HC16); experiment: qHTS for inhibitors of Vif-A3G interactions: Validation (AID 588379)
How it was run: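 HeLa cells stably expressing Vif and A3G-eYFP, 700 cells/well, incubated overnight at 37 deg C, then exposed to compound overnight at 37 deg C. Inhibition of Vif-mediated degradation read as increased yellow fluorescence (Ex 488/Em 500-530) by laser-scanning cytometry.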

[10] = biological target: Glucocorticoid receptor (Homo sapiens) (UniProt P04150); experiment: qHTS assay for small molecule agonists of glucocorticoid receptor signaling (AID 588532; active means well fitted curve in the direction sought with a large enough effect in the signal ratio, with a control signal flat; the % refers to the signal ratio); conditions: HeLa MMTV-bla, beta-lactamase ratio, agonist, 18 h; stronger effect = higher value; percent of dexamethasone control, DMSO zero
How it was run: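 Stimulation of a glucocorticoid response element-driven beta-lactamase gene was measured in HeLa cells. Responses were scaled between DMSO basal and 0.1 uM dexamethasone, then fitted for half-maximal stimulation.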

[11] = qHTS assay for small molecule antagonists of peroxisome proliferator-activated receptor delta signaling (AID 588535; active means well fitted inhibition curve with a large enough effect in the signal ratio, with a control signal flat, not every such curve was filed as active; the % refers to the signal ratio;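 on max response: cells co-treated with a PPAR-delta agonist as stimulator during compound exposure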); conditions: HEK293T PPARd-UAS-bla, beta-lactamase FRET ratio, 18 h; 460 nm channel
How it was run: (§1)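 GeneBLAzer PPAR-delta-UAS-bla HEK293T cells in medium with 2% charcoal/dextran FBS were preincubated 5 hrs at 37 C, then given compounds, incubated 18 hrs at 37 C, and read by CCF4 beta-lactamase fluorescence; IC50 from Hill fits.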

[12] = biological target: Peroxisome proliferator-activated receptor delta (Homo sapiens) (UniProt Q03181); experiment: as above
How it was run: as §1

[13] = biological target: Peroxisome proliferator-activated receptor gamma (Homo sapiens) (UniProt P37231); experiment: qHTS assay for small molecule agonists of peroxisome proliferator-activated receptor gamma signaling (AID 588536; active means well fitted curve in the direction sought with a large enough effect in the signal ratio, with a control signal flat, not every such curve was filed as active; the % refers to the signal ratio)
How it was run: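 Test agents, titrated, stimulated HEK293 UAS-bla cells overnight (16 h, 37 C). Substrate CCF4 was then added for two hours at room temperature before fluorescence reading.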

[14] = biological target: Peroxisome proliferator-activated receptor gamma (Homo sapiens) (UniProt P37231); experiment: qHTS assay for small molecule antagonists of peroxisome proliferator-activated receptor gamma signaling (AID 588537; active means well fitted inhibition curve with a large enough effect in the signal ratio, with a control signal flat, not every such curve was filed as active; the % refers to the signal ratio;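 further: reporter cells co-stimulated with 50 nM rosiglitazone agonist during compound treatment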)
How it was run: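 PPAR-gamma-UAS-bla HEK293 cells (3000/well, 1% charcoal/dextran-stripped FBS) were preincubated 6-6.5 h at 37 C, given titrated compounds, then stimulated with 50 nM rosiglitazone for 16 h. Beta-lactamase activity was read with CCF4 dye; IC50 came from Hill fits.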

[15] = biological target: Vitamin D3 receptor (Homo sapiens) (UniProt P11473); experiment: qHTS assay for small molecule antagonists of vitamin D receptor signaling (AID 588541; calls by dose curve;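 further: receptor activated by calcitriol during compound treatment; series mostly up to about 77 µM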)
How it was run: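 VDR-UAS-bla HEK293T cells (2000/well, 2% charcoal-stripped FBS) were treated with titrated compounds plus 1-alpha,25-dihydroxyvitamin D3 (50 nM or 3 nM final) for 16 h at 37 C. CCF4 beta-lactamase fluorescence was read; Hill fits gave IC50.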

Sequence of Galactokinase (Homo sapiens) (P51570 whole entry, looked up): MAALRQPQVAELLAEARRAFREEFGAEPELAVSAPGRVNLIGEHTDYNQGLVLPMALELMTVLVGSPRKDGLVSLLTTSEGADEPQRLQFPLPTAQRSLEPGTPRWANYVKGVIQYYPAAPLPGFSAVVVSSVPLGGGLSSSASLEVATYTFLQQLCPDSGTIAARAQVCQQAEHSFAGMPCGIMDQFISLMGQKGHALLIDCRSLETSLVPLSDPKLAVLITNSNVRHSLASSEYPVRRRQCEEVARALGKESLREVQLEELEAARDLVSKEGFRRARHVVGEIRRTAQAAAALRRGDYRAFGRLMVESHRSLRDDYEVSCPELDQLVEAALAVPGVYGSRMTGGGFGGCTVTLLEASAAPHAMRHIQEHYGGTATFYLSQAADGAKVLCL
Sequence of phosphoglycerate mutase (Leishmania major) (Q4Q090 1-553): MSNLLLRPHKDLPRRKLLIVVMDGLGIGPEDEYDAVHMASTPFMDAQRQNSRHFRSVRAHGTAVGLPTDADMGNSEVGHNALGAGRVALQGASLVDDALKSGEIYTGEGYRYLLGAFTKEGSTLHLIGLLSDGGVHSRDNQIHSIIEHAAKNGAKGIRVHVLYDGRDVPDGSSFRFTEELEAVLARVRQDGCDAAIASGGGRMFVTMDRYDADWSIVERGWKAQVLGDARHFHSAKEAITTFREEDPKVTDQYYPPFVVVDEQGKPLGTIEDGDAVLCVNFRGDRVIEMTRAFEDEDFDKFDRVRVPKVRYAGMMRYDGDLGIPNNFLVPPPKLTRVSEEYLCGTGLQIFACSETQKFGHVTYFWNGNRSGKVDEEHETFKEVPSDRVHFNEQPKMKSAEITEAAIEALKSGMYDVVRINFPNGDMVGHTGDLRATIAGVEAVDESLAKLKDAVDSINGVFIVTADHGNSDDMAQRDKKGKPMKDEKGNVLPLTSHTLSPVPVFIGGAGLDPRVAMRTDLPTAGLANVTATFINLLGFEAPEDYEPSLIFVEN
Sequence of Ubiquitin carboxyl-terminal hydrolase 1 (Homo sapiens) (O94782 whole entry, looked up): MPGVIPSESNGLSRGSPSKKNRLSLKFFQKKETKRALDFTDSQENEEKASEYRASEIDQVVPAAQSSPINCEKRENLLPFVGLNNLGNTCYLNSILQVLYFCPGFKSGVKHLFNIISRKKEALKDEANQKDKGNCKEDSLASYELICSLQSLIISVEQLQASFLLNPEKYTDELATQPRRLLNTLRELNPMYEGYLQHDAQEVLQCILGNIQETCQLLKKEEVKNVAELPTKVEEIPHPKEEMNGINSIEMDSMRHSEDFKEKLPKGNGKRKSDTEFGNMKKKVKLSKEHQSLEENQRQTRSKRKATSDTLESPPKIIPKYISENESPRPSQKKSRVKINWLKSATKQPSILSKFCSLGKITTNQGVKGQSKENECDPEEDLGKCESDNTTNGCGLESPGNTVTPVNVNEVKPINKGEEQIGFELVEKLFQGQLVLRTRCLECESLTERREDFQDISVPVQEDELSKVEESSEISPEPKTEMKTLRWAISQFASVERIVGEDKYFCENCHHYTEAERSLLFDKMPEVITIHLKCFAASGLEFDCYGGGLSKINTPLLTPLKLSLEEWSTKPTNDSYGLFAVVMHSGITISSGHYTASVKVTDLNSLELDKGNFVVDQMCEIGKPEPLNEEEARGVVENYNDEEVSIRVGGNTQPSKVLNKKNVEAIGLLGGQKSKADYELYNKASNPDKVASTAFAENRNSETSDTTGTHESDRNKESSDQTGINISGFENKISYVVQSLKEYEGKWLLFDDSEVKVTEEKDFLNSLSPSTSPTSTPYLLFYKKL
Sequence of Phosphoglycerate kinase, glycosomal (Trypanosoma brucei brucei) (P07378 whole entry, looked up): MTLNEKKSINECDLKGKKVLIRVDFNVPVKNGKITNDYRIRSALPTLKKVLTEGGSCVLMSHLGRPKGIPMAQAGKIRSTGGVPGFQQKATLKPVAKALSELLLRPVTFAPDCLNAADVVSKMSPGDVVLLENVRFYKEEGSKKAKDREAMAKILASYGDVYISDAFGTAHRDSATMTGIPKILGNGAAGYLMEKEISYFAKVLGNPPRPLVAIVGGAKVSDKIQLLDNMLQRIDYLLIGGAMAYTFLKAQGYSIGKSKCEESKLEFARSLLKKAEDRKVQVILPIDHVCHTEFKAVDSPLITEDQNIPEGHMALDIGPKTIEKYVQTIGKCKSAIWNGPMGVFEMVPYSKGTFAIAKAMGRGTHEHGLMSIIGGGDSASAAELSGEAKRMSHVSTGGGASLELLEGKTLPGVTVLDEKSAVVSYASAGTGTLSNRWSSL
Sequence of Peroxisome proliferator-activated receptor delta (Homo sapiens) (Q03181 whole entry, looked up): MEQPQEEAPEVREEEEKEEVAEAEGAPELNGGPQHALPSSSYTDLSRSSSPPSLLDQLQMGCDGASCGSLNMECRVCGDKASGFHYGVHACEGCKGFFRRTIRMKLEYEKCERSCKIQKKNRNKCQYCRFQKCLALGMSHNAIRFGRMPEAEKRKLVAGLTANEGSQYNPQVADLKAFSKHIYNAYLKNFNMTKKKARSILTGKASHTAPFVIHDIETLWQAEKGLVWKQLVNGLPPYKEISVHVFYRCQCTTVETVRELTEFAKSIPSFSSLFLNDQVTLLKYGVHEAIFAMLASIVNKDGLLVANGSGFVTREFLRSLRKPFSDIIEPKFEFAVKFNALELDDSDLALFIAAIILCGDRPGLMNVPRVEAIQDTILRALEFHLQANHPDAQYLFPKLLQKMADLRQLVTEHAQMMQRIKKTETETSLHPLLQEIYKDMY
Sequence of Glucocorticoid receptor (Homo sapiens) (P04150 whole entry, looked up): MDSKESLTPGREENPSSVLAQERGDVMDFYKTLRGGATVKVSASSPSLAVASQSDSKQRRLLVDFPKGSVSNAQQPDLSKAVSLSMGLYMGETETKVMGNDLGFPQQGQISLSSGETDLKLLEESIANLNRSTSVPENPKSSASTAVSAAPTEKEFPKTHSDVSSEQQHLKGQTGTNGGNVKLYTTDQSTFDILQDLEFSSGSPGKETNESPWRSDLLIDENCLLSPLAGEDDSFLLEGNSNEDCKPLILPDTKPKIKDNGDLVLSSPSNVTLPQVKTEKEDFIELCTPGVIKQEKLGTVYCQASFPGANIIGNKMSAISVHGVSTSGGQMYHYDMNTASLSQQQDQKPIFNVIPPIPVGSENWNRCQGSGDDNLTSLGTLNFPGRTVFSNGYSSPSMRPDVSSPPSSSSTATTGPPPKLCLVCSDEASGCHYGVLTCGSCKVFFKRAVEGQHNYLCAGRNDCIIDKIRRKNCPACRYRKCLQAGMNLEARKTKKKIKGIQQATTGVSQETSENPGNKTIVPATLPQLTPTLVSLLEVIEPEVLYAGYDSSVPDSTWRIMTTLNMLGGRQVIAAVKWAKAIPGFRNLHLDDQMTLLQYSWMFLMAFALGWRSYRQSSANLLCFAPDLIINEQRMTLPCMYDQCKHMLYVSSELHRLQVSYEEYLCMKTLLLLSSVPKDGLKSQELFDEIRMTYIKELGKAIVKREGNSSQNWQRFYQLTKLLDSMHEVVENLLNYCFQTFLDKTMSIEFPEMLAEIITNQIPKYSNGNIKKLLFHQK
Sequence of Peptidyl-prolyl cis-trans isomerase NIMA-interacting 1 (Homo sapiens) (Q13526 whole entry, looked up): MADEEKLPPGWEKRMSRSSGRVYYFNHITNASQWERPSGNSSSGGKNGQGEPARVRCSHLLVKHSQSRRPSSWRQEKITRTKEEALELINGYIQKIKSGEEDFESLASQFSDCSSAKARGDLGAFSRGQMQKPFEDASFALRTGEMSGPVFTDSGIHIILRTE
Sequence of Peroxisome proliferator-activated receptor gamma (Homo sapiens) (P37231 whole entry, looked up): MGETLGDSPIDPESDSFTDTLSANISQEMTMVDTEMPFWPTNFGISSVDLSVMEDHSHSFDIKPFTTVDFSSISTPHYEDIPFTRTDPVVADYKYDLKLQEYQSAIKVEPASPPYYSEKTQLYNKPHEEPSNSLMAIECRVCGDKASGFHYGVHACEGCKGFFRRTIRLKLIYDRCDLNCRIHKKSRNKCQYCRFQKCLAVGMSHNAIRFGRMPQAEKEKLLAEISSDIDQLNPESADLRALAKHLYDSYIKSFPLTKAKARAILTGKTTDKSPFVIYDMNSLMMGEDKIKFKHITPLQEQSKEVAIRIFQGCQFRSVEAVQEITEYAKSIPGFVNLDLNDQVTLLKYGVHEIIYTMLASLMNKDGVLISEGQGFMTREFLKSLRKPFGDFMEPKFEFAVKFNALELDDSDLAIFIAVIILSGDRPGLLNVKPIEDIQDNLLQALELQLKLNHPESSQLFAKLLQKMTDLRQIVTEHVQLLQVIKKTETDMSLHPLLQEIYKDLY
Sequence of DNA dC->dU-editing enzyme APOBEC-3G (Homo sapiens) (Q9HC16 whole entry, looked up): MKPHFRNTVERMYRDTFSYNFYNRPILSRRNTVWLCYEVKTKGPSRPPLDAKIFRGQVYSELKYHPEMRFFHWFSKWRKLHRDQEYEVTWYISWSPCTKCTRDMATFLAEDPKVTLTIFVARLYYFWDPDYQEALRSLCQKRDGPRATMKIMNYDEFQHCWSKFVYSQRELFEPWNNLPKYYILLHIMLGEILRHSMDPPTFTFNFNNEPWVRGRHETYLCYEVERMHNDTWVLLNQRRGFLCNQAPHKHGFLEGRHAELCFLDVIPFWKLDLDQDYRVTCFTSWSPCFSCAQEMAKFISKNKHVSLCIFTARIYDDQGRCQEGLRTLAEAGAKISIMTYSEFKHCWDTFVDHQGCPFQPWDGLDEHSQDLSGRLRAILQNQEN
Sequence of Vitamin D3 receptor (Homo sapiens) (P11473 whole entry, looked up): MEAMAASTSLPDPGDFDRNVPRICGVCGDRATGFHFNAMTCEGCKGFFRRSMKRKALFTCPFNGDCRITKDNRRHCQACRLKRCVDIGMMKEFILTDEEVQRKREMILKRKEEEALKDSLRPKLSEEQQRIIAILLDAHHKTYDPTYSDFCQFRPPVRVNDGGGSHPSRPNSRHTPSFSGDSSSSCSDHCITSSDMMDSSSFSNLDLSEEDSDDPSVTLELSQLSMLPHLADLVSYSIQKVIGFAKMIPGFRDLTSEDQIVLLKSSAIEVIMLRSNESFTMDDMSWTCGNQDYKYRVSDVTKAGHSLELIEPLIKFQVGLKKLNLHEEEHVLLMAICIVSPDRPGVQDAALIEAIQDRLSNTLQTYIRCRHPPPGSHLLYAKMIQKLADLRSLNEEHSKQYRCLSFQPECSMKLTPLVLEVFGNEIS

SMILES | outcome [1] | outcome [2] | outcome [3] | outcome [4] | outcome [5] | Potency [6] | Potency [7] | Potency [8] | outcome [9] | activation [10] | max response [11] | outcome [12] | outcome [13] | Potency [14] | outcome [15]
CCN1CCC[C@H]1CNC(=O)c1cc(S(N)(=O)=O)ccc1OC | inactive | inactive | inactive | inactive | inactive | inactive | inactive | inactive | inactive | – | – | – | – | – | –
O=C1NCC2(CCN(CCc3ccccc3)CC2)O1 | inactive | inactive | inactive | inactive | inactive | inactive | inactive | inactive | – | – | – | – | – | – | –
Clc1ccc(C(c2ccc(Cl)cc2)n2cc[n+](CC(OCc3ccc(Cl)cc3Cl)c3ccc(Cl)cc3Cl)c2)cc1 (centres undefined) | – | – | inactive | inactive | inactive | – | – | – | – | – | – | – | – | – | –
COc1ccccc1N1CCN(CCCNc2cc(=O)n(C)c(=O)n2C)CC1 | inactive | inactive | inactive | inactive | inactive | inactive | inactive | inactive | inactive | – | – | – | – | – | –
CCN(CC)C(=O)c1ccc(O)c(OC)c1 | inactive | inactive | inactive | inactive | inactive | inactive | inactive | inactive | – | – | – | – | – | – | –
O=C(O)CCc1nc(-c2ccccc2)c(-c2ccccc2)o1 | inactive | inactive | inactive | inactive | inactive | inactive | inactive | inactive | – | – | – | – | – | – | –
NC(N)=Nc1nc(CSCC/C(N)=N/S(N)(=O)=O)cs1 | inactive | inactive | inactive | inactive | inactive | inactive | inactive | inactive | – | – | – | – | – | – | –
NCCS | inactive | inactive | inactive | inactive | inactive | inactive | inactive | inactive | – | – | – | – | – | – | –
O=C1NC(=O)C(c2ccccc2)(c2ccccc2)N1 | inactive | inactive | inactive | inactive | inactive | inactive | inactive | inactive | – | -3.98% (inactive) and -0.765% (inactive) and -12.7% (inactive) | -66.4% and 31.2% and 54.5% | inactive | inactive | inactive | –
Clc1ccc(Cn2c(CN3CCCC3)nc3ccccc32)cc1 | inactive | inactive | inactive | inactive | inactive | – | inactive | inactive | – | – | – | – | – | – | –
CN(C)CCC(c1ccccc1)c1ccccn1 (centres undefined) | inactive | inactive | inactive | inactive | inactive | inactive | inactive | inactive | – | 4.14% (inactive) | 37.9% | inactive | inactive | – | inactive
